High-throughput results from PubChem BioAssay.
TTR transcr act = TTR transcription activators in neuroblastoma reporter cells, primary screen, cell-based, luminescence, SH-SY5Y, TTR promoter Gaussia luciferase. 100% = recombinant luciferase protein wells. activation, % at 16.7 µM. actives 1.3% (n = 92,000). AID 1117267, 2014;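 active = activation above the mean of all tested compounds plus 3 SD, cut at about 9.5% in these data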;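 also: cells exposed to compounds for one day before reading; 0% = median of all test compound wells on the plate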
HuH7 TTR inh = TTR promoter reporter inhibitors in hepatoma cells, counter-screen for TTR transcription activator project, cell-based, luminescence, HuH7 hepatoma; inhibition, % at 16.7 µM; AID 1117279, 2014; HuH7 TTR promoter-Gaussia luciferase reporter; actives 4% (n = 1,100); shares compounds with TTR transcr act;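 active = average inhibition above the solvent-only control wells' mean plus 3 SD, cut at about 15% in these data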;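 also: 0% = cells with DMSO only and 100% = cells with inhibitor control FD; inhibitors lower well luminescence so higher value means more inhibition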
TTR up confirm = TTR transcription activators, retest, confirmation, cell-based, luminescence, SH-SY5Y, triplicate | shares compounds with TTR transcr act | SHSY5Y TTR promoter Gaussia luciferase; 100% = purified Lucia enzyme wells, no cells | activation, % at 16.7 µM | 1,100 tested, under 10 active;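 active = mean activation above a set limit taken from the earlier primary screen, cut at about 11% in these data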;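 also: 0% = DMSO-treated cells and 100% = recombinant Lucia luciferase without cells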
* = called active by the depositor. Shown is part of a subset that was picked to be rich in hits.

SMILES	TTR transcr act	others
O=c1cc(C(F)(F)F)[nH]c2c(OC(F)(F)F)cccc12	-1
COc1ccc(C(CC(=O)O)NC(=O)c2cc3cc(Br)ccc3oc2=O)cc1OC (stereo not given)	-2
Cc1ccc(N2CC(NC(=O)N3CCN(C(=O)c4ccco4)CC3)CC2=O)cc1 (stereo not given)	1
CCC[C@H]1[C@@H](NC(=O)NCC)CC[C@@]23CCCN2C(=O)CCC[C@@H]13	1
Cc1ccc2nc(NC(=O)c3ccc4c(c3)OCO4)sc2c1	-1
COc1ccccc1NC(=O)Nc1ccc2c(c1)nc(C)n2C	0
COC(=O)[C@]12C[C@H](CC(=O)N3CCC(c4ccccc4)CC3)C(=O)N(Cc3cccc4ccccc34)C1=C[C@H](C(C)C)O[C@@H]2C1CC1	-1
S=C(Nc1ccccc1Cl)OCCN1CCCC12CCC(c1ccccc1)CC2 (stereo not given)	2
O=C1[C@H]2[C@@H](c3ccc(Cl)cc3)N3C(=O)N(c4cccc(Cl)c4)C(=O)[C@@]3(Cc3ccccc3)[C@H]2C(=O)N1C1CCCCC1	16*	HuH7 TTR inh=6;TTR up confirm=-1
Cn1c(-c2cccc([N+](=O)[O-])c2)cnc1NCc1cccc([N+](=O)[O-])c1	0
C[C@H]1[C@@H](OC(=O)NCc2ccc(C(F)(F)F)cc2)CC[C@@]23CCCN2C(=O)CCC[C@@H]13	-1
Cc1ccccc1NP1(=O)OCCCN1Cc1ccccc1Cl (stereo not given)	0
O=S(=O)(c1ccccc1)N1CCN(S(=O)(=O)c2ccc3c(c2)OCCO3)CC1	0
CC(=O)c1sc2nc(C)cc(C)c2c1N	23*	HuH7 TTR inh=-3;TTR up confirm=-1
CCN1CCN(S(=O)(=O)c2ccc3c(c2)NC(=O)CS3)CC1	2
CCOC(=O)N/N=C/c1ccc(F)cc1F	26*	HuH7 TTR inh=-4;TTR up confirm=0
Cc1ccc(S(=O)(=O)n2ccc(-c3cccc(OCc4c(F)cccc4Cl)c3)n2)cc1	0
Cc1cccc(OCC(=O)OCC(=O)c2c(N)n(C)c(=O)n(C)c2=O)c1	11*	HuH7 TTR inh=-7;TTR up confirm=0
COc1ccc(CCC(=O)N2CCN(C3CCCCC3)CC2)cc1	14*	HuH7 TTR inh=-14;TTR up confirm=0
CCc1cc(=O)oc2cc(OCC(=O)NCCCn3ccnc3)c(Cl)cc12	-1
COCCNC(=O)C1Cc2c(-c3ccc(NC(C)=O)cc3)ccnc2O1 (stereo not given)	-1
COc1ccc(C(C)=O)cc1CSc1nnc2c(Cl)cc(Cl)cn12	1
COP(=O)(CC(=O)OC(C)(C)C)C(CC(C)C)NC(=O)OCc1ccccc1 (stereo not given)	0
Cc1csc(NC(=O)CCNS(=O)(=O)c2ccc3c(c2)c(=O)n(C)c(=O)n3C)n1	4
CC(=O)Nc1sc2c(c1-c1nc3ccccc3s1)CCCN(C(C)C)C2	1
SMILES	TTR transcr act	others
COc1ccc(C(=O)C(C)C(C)=O)c(OCc2ccccc2)c1OC (stereo not given)	14*	HuH7 TTR inh=-20;TTR up confirm=-1
Cc1noc(NS(=O)(=O)c2ccc(NC(=O)c3ccc(F)cc3)cc2)c1C	-2
Cn1c(=O)cc(OCCCC(=O)Nc2cc(-c3cn[nH]c3)ccn2)c2ccccc21	1
COc1cc(Cl)c(CN2CCCC(CO)(Cc3cccc(Cl)c3)C2)cc1OC (stereo not given)	-1
CC(=O)N1CCc2c(sc(NC(=O)c3cccc(N4C(=O)CCC4=O)c3)c2C(N)=O)C1	0
O=C1CCN(Cc2ccccc2)C=C1c1ccc(C(F)(F)F)cc1	1
CCCn1nc2cc(C(=O)NCc3ccccc3OC)ccc2c1OCC	0
CCOC(=O)[C@@]12CCCC=C1N(CCc1ccc(Cl)cc1)C(=O)[C@H]2CC(=O)NCc1ccccc1	0
CC1(C)C=Cc2ccc(O)c(C(=O)/C=C/c3ccccc3)c2O1	0
CCCOc1ccc(C(=O)OCC(=O)c2c(N)n(C)c(=O)n(C)c2=O)cc1OC	0
CCCc1nc2c(s1)CCc1onc(-c3ccc(OC)cc3)c1-2	-4
CCOC(=O)NC(CC(=O)O)c1ccc(OCC)cc1 (stereo not given)	2
O=C(Nc1ccccc1F)O[C@@H]1CC[C@@]23CCCN2C(=O)CCC[C@H]3C1	-1
Cc1ccccc1Sc1ncnc2onc(C)c12	-4
COc1cc(C(=O)OCC(=O)NCc2ccc(F)cc2)cc(NC(=O)c2cccs2)c1OC	-2
CCOC(=O)C1CCN(C(=O)C(C)(C)NC(=O)Nc2ccc(N(C)C)cc2)CC1	0
CCOC(=O)C1CCN(C(=O)C(C)(C)NC(=O)Nc2ccc(Cl)cc2Cl)CC1	0
CC(C)(C)c1cnnn1-c1ccc(NC(=O)c2ccc3c(c2)OCO3)cc1	-1
COc1ccc(CNC(=O)c2ccc3nc(C)c(N(C)Cc4ccc(NC(C)=O)cc4)n3c2)cc1	0
O=C(CNC(=O)c1[nH]cnc1C(=O)NC(c1ccccc1)c1ccccc1)OCc1ccccc1	11*	HuH7 TTR inh=-23;TTR up confirm=-1
O=C1Nc2ccccc2C1=O	0
O=C(NC1CCCCC1)c1ccc([N+](=O)[O-])cc1	-1
OCCNc1c2ccccc2nc2ccccc12	16*	HuH7 TTR inh=-48;TTR up confirm=15*
CCCC[C@H](C(=O)N(C)c1ccccc1)[C@@H](O)c1ccc2ccccc2c1	-2
Cc1ccc(N2CCN(C(=O)c3cc(COc4c(C)cccc4C)on3)CC2)c(C)c1	1
SMILES	TTR transcr act	others
Cc1cccc(NC(c2ccc(O)cc2)c2ccc3ccc(C)nc3c2O)n1 (stereo not given)	15*	HuH7 TTR inh=20*;TTR up confirm=0
CC(C)Oc1ccc(CNC(=S)N/N=C/c2ccc([N+](=O)[O-])cc2)cc1	2
Fc1ccc(CSc2nnc(-c3cccs3)o2)cc1	10*	HuH7 TTR inh=-14;TTR up confirm=0
CC(=O)c1cccc(N(CC(=O)NC2CCCCC2)C(=O)c2csnn2)c1	0
CC(C)CCNC(=O)C1COC(O)(C(Cc2ccccc2)NC(=O)[C@@H](NC(=O)OCc2ccccc2)C(C)C)CN1 (stereo not given in full)	-1
CCCNc1nc(-c2cc(-c3ccc(Cl)cc3)on2)cc(C(C)C)n1	12*	HuH7 TTR inh=-12;TTR up confirm=0
O=C(Nc1ccc(Cl)cc1)NN1CCCCCC1	17*	HuH7 TTR inh=2;TTR up confirm=0
CC(C)CN(CCCNC(=O)CN1C(=O)COc2ccc(S(=O)(=O)N3CCC(C)CC3)cc21)CC(C)C	0
Cc1nn(C)c(C)c1/C=N/NC(=O)c1csc2ccccc12	-2
COc1ccc(NC(=O)Nc2nnc(N3CCCCC3C)s2)cc1OC (stereo not given)	-1
O=C(/C=C/c1cccc([N+](=O)[O-])c1)OCC(=O)N1CCCCC1	-1
C[C@H]1CN([C@@H](C)CO)C(=O)CCCn2cc(nn2)CO[C@@H]1CN(C)S(=O)(=O)c1ccc(Cl)cc1	3
CCc1nnc(NC(=O)c2cccc(S(=O)(=O)N3CCc4ccccc43)c2)s1	15*	HuH7 TTR inh=13;TTR up confirm=-1
O=C(O)CCc1nn2c3ccccc3nc2n(CCN2CCCCC2)c1=O	2
Cc1ccc([C@@H]2CC=C(C(=O)O)[C@H](c3ccccc3)N2S(=O)(=O)c2ccc(C)cc2)cc1	-1
C[C@@H]1CN([C@H](C)CO)C(=O)CCCn2nncc2CO[C@H]1CN(C)C(=O)c1cc(-c2ccccc2)on1	3
